Assay outcomes from PubChem BioAssay.
Only some compounds are listed: those with a hit (about 19% of all), similar ones and a draw of the others.
IL-1B inflam inh: qHTS for Inhibitors of Inflammasome Signaling: IL-1-beta AlphaLISA Primary Screen; THP-1 LPS/ATP IL-1B secretion, AlphaLISA, 16 h; active compounds read low; activity change, % at 57.5 µM; 360,000 compounds, 4.7% hits; in the data active = activity change below about -50%; inconclusive = mostly about -30% to -49%
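Secreted IL-1B measured by AlphaLISA bead assay after 16 h compound exposure of THP-1 cells; compounds (final up to 57.5 uM) added 1 h before LPS (250 ng/mL) and ATP (1.25 mM) stimulation; lower signal means less secretion.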
TGFb inhibitor: qHTS for Inhibitors of TGF-b; HepG2 CAGA-GFP TGF-b/SMAD3 reporter, GFP fluorescence, 18 h; TGF-beta stimulated, 500 pg/mL final; Potency, µM (highest dose often 46.1 µM), most hits filed as inhibitors; 410,000 compounds, 1.2% hits; AID 588855, 2011; also: nearly all actives have a fitted effect of over 65% in size
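HEPG2 CAGA-GFP cells (1000/well, DMEM with 1% FBS) were pre-incubated 2 h at 37 degrees C, given compound by pin tool, then stimulated with TGF-beta at 500 pg/mL final for 18 h before per-cell GFP fluorescence imaging.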
S-ASM inh: Inhibitors of Secretory Acid Sphingomyelinase (S-ASM): qHTS. Sphingomyelin phosphodiesterase (Homo sapiens), P17405. placental ASM, HMU-PC fluorogenic substrate, 60 min. Potency, µM (series often up to 57.5 µM), hits mostly inhibitors. 340,000 compounds, 0.006% hits. AID 504937, 2011
Target sequence (P17405 47-631 limits assumed): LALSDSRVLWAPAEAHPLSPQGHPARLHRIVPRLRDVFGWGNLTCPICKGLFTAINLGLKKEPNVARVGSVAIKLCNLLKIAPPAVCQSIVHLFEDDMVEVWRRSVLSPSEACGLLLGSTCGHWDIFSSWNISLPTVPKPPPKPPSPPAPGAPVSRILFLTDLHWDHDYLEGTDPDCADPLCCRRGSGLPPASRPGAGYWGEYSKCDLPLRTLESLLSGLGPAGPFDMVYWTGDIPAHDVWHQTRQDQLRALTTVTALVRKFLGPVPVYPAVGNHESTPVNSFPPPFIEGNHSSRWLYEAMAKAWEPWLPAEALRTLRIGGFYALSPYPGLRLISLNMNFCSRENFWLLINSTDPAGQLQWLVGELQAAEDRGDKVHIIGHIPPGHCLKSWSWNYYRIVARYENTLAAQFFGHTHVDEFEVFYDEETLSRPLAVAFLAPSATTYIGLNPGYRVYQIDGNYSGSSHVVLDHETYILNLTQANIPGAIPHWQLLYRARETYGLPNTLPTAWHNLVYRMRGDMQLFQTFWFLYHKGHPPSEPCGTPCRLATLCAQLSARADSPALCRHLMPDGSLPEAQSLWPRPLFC
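Fluorogenic HMU-PC substrate (9 uM final) is turned over by placental ASM in 60 min at 37 C after a 10 min compound preincubation. Reaction ended by alkaline stop (pH 10), with fluorescence read at 386/447 nm.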
HepG2 tox: qHTS for Inhibitors of TGF-b: Cytotox Counterscreen; HepG2 CAGA-GFP viability, ATP luminescence, 18 h; Potency, µM (doses to about 46.1 µM), hits mostly cytotoxic; 410,000 compounds, 0.76% hits
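HepG2 CAGA-GFP cells (1000/well, DMEM with 1% FBS) received compound, then TGF-beta at 500 pg/mL final, and were incubated 18 hours at 37 degrees C. Viability was read by CellTiter-Glo luminescence. Media-only wells were set as complete cell-killing and DMSO as no toxicity.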
TDP1 cell CPT: qHTS for Inhibitors of human tyrosyl-DNA phosphodiesterase 1 (TDP1): qHTS in cells in presence of CPT | chicken DT40 Tdp1-/-;hTDP1 cells + 20 nM CPT, ATP luminescence, 48 h | Potency, µM (doses to about 46.2 µM), hits mostly inhibitors | 420,000 compounds, 12% hits; also: nearly all actives have a fitted effect of over 55% in size
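Chicken DT40 Tdp1-/- cells stably complemented with human TDP1 were seeded at 400 cells/well in medium containing 20 nM camptothecin, exposed to pin-transferred compounds, and grown at 37 °C for at least 48 hr. Viability was read as ATP luminescence.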
TDP1 cell noCPT: qHTS for Inhibitors of human tyrosyl-DNA phosphodiesterase 1 (TDP1): qHTS in cells in absence of CPT; Potency, µM (titrated, usually from 46.2 µM), actives largely listed as inhibitors; AID 686978, 2013; 420,000 compounds, 15% hits; DT40 Tdp1-/- hTDP1 cells, no CPT, ATP luminescence, 48 h; also: nearly all actives have a fitted effect of over 55% in size
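No-CPT arm: Tdp1-/-;hTDP1 DT40 cells (400/well) plus compounds, incubated ≥48 hr at 37 °C. Readout CellTiter-Glo luminescence.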
Large screens that a line does not name were inactive. Unless noted, calls follow the shape of the dose curve; as a rule, active = well fitted curve in the direction sought with a large enough effect; inconclusive = small, poorly fitted or top-dose-only effect, or another doubt; inactive = no such curve, though single readings can be large; an effect the other way counts as inactive or inconclusive.

O=C(Nc1ccc(OC(F)(F)F)cc1)c1ccccc1-n1cnnn1	none
FC(F)(F)c1cccc(N2CCN(C(=S)NC3CCCC3)CC2)c1	IL-1B inflam inh -57.1, TGFb inhibitor inconclusive, TDP1 cell CPT inconclusive, TDP1 cell noCPT 16.4µM
CCOc1cc(-c2sc(Nc3ccccc3)n[n+]2-c2ccc(F)cc2)ccc1OC	none
CCc1ccc(/C=C2/SC(=S)N(CCC(=O)NCCCN3CCOCC3)C2=O)cc1	none
O=C(N/N=C/c1ccc[nH]1)c1ccccc1OCc1ccccc1Cl	IL-1B inflam inh -90, TDP1 cell CPT inconclusive, TDP1 cell noCPT inconclusive
CCCCCCC[n+]1c(/C=C/c2ccc(N(C)C)cc2)sc2ccccc21	TGFb inhibitor inconclusive, TDP1 cell CPT 0.16µM, TDP1 cell noCPT 0.28µM (no result: IL-1B inflam inh, S-ASM inh)
COC(=O)c1c(NC(=O)CS(=O)(=O)c2ccccc2)sc(C)c1C	TDP1 cell CPT inconclusive, TDP1 cell noCPT 21µM (no result: S-ASM inh)
CCN(CC)c1ccc(/C=N/n2c(-c3ccccc3Br)n[nH]c2=S)cc1	IL-1B inflam inh -67, TGFb inhibitor inconclusive, TDP1 cell CPT inconclusive, TDP1 cell noCPT 18µM
Cc1cc(C)cc(C(=O)N(c2ccccn2)C(C)c2ccco2)c1 (stereo unspecified)	TDP1 cell CPT inconclusive, TDP1 cell noCPT 14.6µM
Cc1cccnc1C(NC(=O)C1CCN(Cc2ccc(Oc3ccccc3)cc2)CC1)c1ccc(F)cc1 (stereo unspecified)	IL-1B inflam inh -66.8, TGFb inhibitor inconclusive, TDP1 cell CPT 23.1µM, TDP1 cell noCPT inconclusive (no result: S-ASM inh)
CC(C)(C)c1ccc(Cn2c(=N)n(CC(O)c3ccco3)c3ccccc32)cc1 (stereo unspecified)	IL-1B inflam inh -67, TGFb inhibitor 16µM, TDP1 cell CPT 2.6µM, TDP1 cell noCPT 2.6µM
CCOC(=O)c1csc(NC(=O)c2cccs2)n1	none
COc1ccc(-c2sc3ccccc3c2/C=C/c2ccc(OC)c(OC)c2)cc1	none
Cc1c(C(=O)Nc2ccc3c(c2)CCC3)cccc1[N+](=O)[O-]	TDP1 cell noCPT inconclusive
CCOC(=O)c1c(NC(=S)Nc2ccccc2)sc(C)c1C	TDP1 cell CPT inconclusive, TDP1 cell noCPT inconclusive
Cc1ccc(CN2C(=O)C(=O)c3cc(Br)cc(C)c32)cc1	TGFb inhibitor inconclusive, TDP1 cell CPT 2.3µM, TDP1 cell noCPT 1.5µM (no result: IL-1B inflam inh, S-ASM inh)
Clc1ncnc2[nH]ccc12	TDP1 cell noCPT inconclusive
COc1ccc(CN2C(=O)C(C)N(C(=O)c3c(F)cccc3F)c3ccccc32)cc1 (stereo unspecified)	TDP1 cell CPT 13µM, TDP1 cell noCPT 8.2µM
CCN(CC)S(=O)(=O)c1ccc(N2CCc3cc(OC)c(OC)cc3C2)nc1	IL-1B inflam inh -91, TDP1 cell CPT 18µM, TDP1 cell noCPT inconclusive
CCCCN(CCC#N)c1ccc(/C=C/c2ccnc3ccccc23)cc1	TGFb inhibitor inconclusive, TDP1 cell CPT 10µM, TDP1 cell noCPT 10µM (no result: IL-1B inflam inh, S-ASM inh)
NS(=O)(=O)c1ccc(CCNC(=O)/C=C/c2cccc([N+](=O)[O-])c2)cc1	TDP1 cell CPT inconclusive, TDP1 cell noCPT inconclusive
Cc1ccc(S(=O)(=O)N2CCC(C(=O)Nc3ccc(S(=O)(=O)N4CCCC4)cc3)CC2)cc1C	TDP1 cell CPT inconclusive, TDP1 cell noCPT 18.4µM (no result: S-ASM inh)
COc1cccc(/C=C2\SC(=S)N(CCC(=O)NCCc3ccc(O)cc3)C2=O)c1	IL-1B inflam inh -85, TGFb inhibitor inconclusive, TDP1 cell CPT 18µM, TDP1 cell noCPT inconclusive
O=C(c1cc(F)cc(F)c1)N1CCC(c2nc(-c3ccc(S(=O)(=O)N4CCCC4)cc3)no2)CC1	TGFb inhibitor inconclusive, TDP1 cell CPT inconclusive, TDP1 cell noCPT inconclusive (no result: IL-1B inflam inh, S-ASM inh)
